Laboratory results reported in PMC4336329 (PLoS ONE, 2015).
In all, about 310,000 compounds went through this assay and about 14,000 (4.5%) showed an effect of 50% or more. Effects have a minus sign here. The sample holds strong results, similar compounds and a random draw of the others, so the mix is not that of the screen.

Target: human ether-à-go-go-related gene (hERG) potassium channel (human, UniProt Q12809)
Experiment: primary screen, population patch clamp on CHO cells stably expressing hERG; higher = less effect of the substance
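Also: peak tail current of the secondary pulse compared with the same well before compound.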

Sequence of human ether-à-go-go-related gene (hERG) potassium channel (Q12809 whole entry, looked up): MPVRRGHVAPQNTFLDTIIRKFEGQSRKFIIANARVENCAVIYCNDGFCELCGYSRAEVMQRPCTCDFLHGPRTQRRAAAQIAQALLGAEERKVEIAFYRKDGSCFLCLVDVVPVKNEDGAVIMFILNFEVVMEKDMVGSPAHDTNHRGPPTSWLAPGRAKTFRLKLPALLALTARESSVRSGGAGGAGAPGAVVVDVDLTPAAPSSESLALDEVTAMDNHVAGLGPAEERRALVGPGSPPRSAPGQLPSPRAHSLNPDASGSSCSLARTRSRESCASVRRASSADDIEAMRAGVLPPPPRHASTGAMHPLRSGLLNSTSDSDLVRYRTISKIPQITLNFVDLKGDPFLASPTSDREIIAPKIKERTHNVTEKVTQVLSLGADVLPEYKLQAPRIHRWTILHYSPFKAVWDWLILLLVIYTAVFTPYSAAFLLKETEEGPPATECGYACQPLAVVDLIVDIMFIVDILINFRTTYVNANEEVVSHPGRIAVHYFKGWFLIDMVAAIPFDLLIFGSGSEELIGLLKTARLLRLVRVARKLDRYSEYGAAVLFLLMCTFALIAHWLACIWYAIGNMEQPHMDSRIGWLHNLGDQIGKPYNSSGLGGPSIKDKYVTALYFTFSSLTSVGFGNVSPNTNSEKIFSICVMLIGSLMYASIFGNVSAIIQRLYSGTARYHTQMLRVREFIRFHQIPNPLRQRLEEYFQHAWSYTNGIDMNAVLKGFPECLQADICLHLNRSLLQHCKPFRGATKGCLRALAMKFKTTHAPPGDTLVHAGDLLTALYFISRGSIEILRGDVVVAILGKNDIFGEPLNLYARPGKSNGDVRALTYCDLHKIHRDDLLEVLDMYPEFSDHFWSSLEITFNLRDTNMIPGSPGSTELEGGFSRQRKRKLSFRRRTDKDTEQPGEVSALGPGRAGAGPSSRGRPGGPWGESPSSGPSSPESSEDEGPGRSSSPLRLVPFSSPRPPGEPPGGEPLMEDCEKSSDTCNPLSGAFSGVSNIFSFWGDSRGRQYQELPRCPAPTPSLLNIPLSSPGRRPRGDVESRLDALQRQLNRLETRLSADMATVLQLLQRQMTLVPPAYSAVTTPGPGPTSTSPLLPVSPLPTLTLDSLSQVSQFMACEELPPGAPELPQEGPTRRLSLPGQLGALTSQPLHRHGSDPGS

SMILES	hERG current change (%, negative = inhibition) at 10uM [%]
CCN1CCN(C(=O)/C=C/c2ccc(OC)cc2)CC1	-19.1
O=C(CCC1N=C2c3ccccc3N=C(SCc3ccccc3Cl)N2C1=O)NCc1ccco1 (centres unmarked)	-32.4
CCn1c2ccccc2c2cc(NC(=O)CSc3nnc(-c4ccc(OC)cc4)n3N)ccc21	-10.9
O=C1c2ccccc2S(=O)(=O)c2cc(C(=O)N3CCN(c4ccccc4)CC3)ccc21	-25
COc1ccccc1NC(=O)COc1ccc(/C=N/NS(=O)(=O)c2ccc(C)cc2)cc1	20.1
COc1ccc(C(C)=O)cc1COC(=O)c1ccc(C)c(S(=O)(=O)N2CCOCC2)c1	-19.8
O=[N+]([O-])c1ccc(NC2CCN(Cc3ccccc3)CC2)c2ccncc12	6.01
O=C(NCc1ccccn1)c1ccc(=O)oc1	1.42
CCCN1C2CCCC1CC(NC(=S)Nc1cc(C)ccc1C)C2 (centres unmarked)	11.6
COc1ccccc1CCNC(=O)C(=O)NCC1OCCN1S(=O)(=O)c1ccc([N+](=O)[O-])cc1 (centres unmarked)	-46.7
COc1ccc(C)cc1NC(=O)COC(=O)c1ccc2ccccc2n1	3.24
CC(C)N1CCN(Cc2cnc(-c3ccccc3)s2)CC1CCO (centres unmarked)	-9.9
O=C(c1cccc(S(=O)(=O)N2CCCC2)c1)N1CCN(c2ccccc2)CC1	-13
CC1CCN(c2ccc3nnc(CCC(=O)N4CCN(c5ccc(F)cc5)CC4)n3n2)CC1	-66.2
NC(=O)C1CCN(c2ccnc3cc(Cl)ccc23)CC1	-51.6
COc1ccccc1NC(=O)c1ccc(Br)o1	-6.16
COC(=O)c1[nH]c2ccc(C)cc2c1NC(=O)CCN1CCN(Cc2ccc3c(c2)OCO3)CC1	-66.1
Cn1c(OCc2ccc3c(c2)OCO3)nc2c1c(=O)n(Cc1cccc(Cl)c1)c(=O)n2C	-0.643
CCOC(=O)N1CCC(c2cc(=O)n3[nH]cc(C(=O)OC)c3n2)CC1	9.34
COc1ccc([N+](=O)[O-])cc1N(CC(O)CN(CC(C)C)CC(C)C)S(=O)(=O)c1ccc(C)cc1.Cl (centres unmarked)	-13.7
CCC(C(=O)c1ccc2ncccc2c1)c1ccccc1 (centres unmarked)	-52.7
S=C1NC(c2ccccc2)=NCN1c1ccc(Br)cc1	-12.9
CC(CC(=O)Nc1cccc(Cl)c1)c1ccccc1 (centres unmarked)	-6.32

SMILES	hERG current change (%, negative = inhibition) at 10uM [%]
CCN(CC)CCNC(=O)c1[nH]c2ccc(OCc3ccccc3)cc2c1C	-74.6
O=C(CN(C(=O)CCC(=O)Nc1ccccn1)c1cccc(F)c1)NCc1ccc(F)cc1	-4.26
CC(C)(/C=N/O)N(O)C=C1C=CC(=O)C=C1	5.81
CCc1ccc2oc(C(=O)N3CCN(c4ccccc4OC)CC3)cc(=O)c2c1	-68.7
O=C(Nc1ccccn1)C1(c2ccccc2)CCCC1	-3.92
CCOC(=O)N1CCN(C(=O)/C=C/c2ccc(C(C)(C)C)cc2)CC1	-26.1
COc1ccc(C)cc1Nc1n[n+](-c2ccccc2)c(-c2cccc(Cl)c2Cl)s1.[Cl-]	10
CCn1cc(C(=O)O)c(=O)c2cnc(N3CCNCC3)nc21	-65.4
CCOc1ccc(N/C=C/C(=O)c2ccc(OC)cc2)c([N+](=O)[O-])c1	24.5
COc1ccc(CNC(=S)Nc2ccc3nc(N4CCN(C)CC4)cc(C)c3c2)cc1	-51.1
O=C(OCC(=O)N1CCN(C(=O)c2ccco2)CC1)c1cccc(F)c1	-16.8
CCN(CC(=O)Nc1ccc(NC(C)=O)cc1)C(=O)COc1ccc2ccccc2c1	-10.1
Cc1cc(C)c(C(=O)N2CCCC(N3CCN(c4ccc(F)cc4)CC3)C2)o1 (centres unmarked)	-73.6
COc1cc(OC)cc(C(=O)NCC2CCCN(C(=O)c3oc(C)cc3C)C2)c1 (centres unmarked)	-18.5
CCSC(=O)NC12CC3CC(CC(C3)C1)C2	6.27
Cn1c(=O)n(CCc2ccccc2)c(=O)c2c1nc1n2CCN1Cc1ccco1	-55.5
CCn1c(COc2ccccc2C)nc2ccccc21	4.07
O=C(NCC1CCCO1)c1ccc(COc2ccc(Cl)cc2)cc1 (centres unmarked)	-11.9
COc1ccc(CCNC(=O)c2cnc3ccccn3c2=O)cc1	-22.3
COc1cccc(NC(=O)CCc2nc(-c3ccccc3F)no2)c1	-0.885
Cc1ccc2c(c1)nnn2C1CCN(CC(=O)Nc2ccc(F)cc2)CC1	-65.4
COc1ccccc1C(=O)N/N=C(\C)c1ccc(NC(=O)C2CC2)cc1	-3.62
COC(=O)[C@@H]1CCCN1C(=O)CCc1nnc(C2CCCCC2)o1	6.94

SMILES	hERG current change (%, negative = inhibition) at 10uM [%]
COc1cc(CNC2CCCCCCC2)c(Br)cc1OCCO.Cl	7
C#CCOCCOCCOCCNc1nc(N2CCN(C(=O)[C@H](CCCCN)n3cc([C@@H](N)CC(C)C)nn3)CC2)nc(N2CCN(C(=O)[C@H](CCCCN)n3cc([C@@H](N)CC(C)C)nn3)CC2)n1.Cl	4.98
S=C(Nc1ccc(Cl)cc1)NC1CC2CCCC(C1)N2C1CC1 (centres unmarked)	-32.9
CCOC(=O)CSc1nnc(CNC(=O)c2ccccc2OC)n1-c1ccc(OC)cc1	-28.8
C=CCc1ccc(OCCCCCN2CCOCC2)c(OC)c1.O=C(O)C(=O)O	-18.1
Cl.OC(CNCC1COc2ccccc2O1)COc1ccc(Cl)cc1 (centres unmarked)	-56.2
O=C(Cc1ccc(F)cc1)N1CCC(CC2CC(c3ccc(Cl)cc3)=NO2)(C(=O)NCC2CCCCC2)CC1 (centres unmarked)	-72.3
CC(C)n1nc(C(=O)OCn2nnc3ccccc3c2=O)c2ccccc2c1=O	10.2
CC(C)(CC(=O)O)CC(=O)Nc1ccc2c(c1)ncn2CCc1ccccc1	15.8
COC(=O)CN1C(=S)N(c2ccc(OC)cc2)C(=O)/C1=C/c1cccs1	34
O=C(CSC1=Nc2ccccc2C2=NC(CC(=O)NCc3ccco3)C(=O)N12)NCC1CCCO1 (centres unmarked)	7.92
CNCc1ccccc1Sc1ccc(OC)cc1.Cl	-30.4
CCOC(=O)C1CCN(Cc2cn[nH]c2-c2ccc(C)cc2)CC1	-51.8
Cl.Oc1cccc(Nc2nc(-c3ccccc3Cl)nc3ccccc23)c1	7.09
CCOc1ccc(NC(=O)CSc2nnc(C)n2Cc2ccccc2)cc1	-16.4
Cc1ccc(S(=O)(=O)N2CCN(c3ncnc4c3cnn4-c3ccccc3)CC2)cc1	14.3
CC1CC(C)CN(C(=O)c2ccccc2Nc2ccc(SC(F)F)cc2)C1 (centres unmarked)	0.904
Cc1ccc(NC2=Nc3ccccc3CS2)cc1	8.04
Cc1ccc(C)c(NC(=O)CN(C)C(=O)c2ccc(Cl)nc2)c1	-7.48
Cc1ccc(S(=O)(=O)Nc2c(C)nc3nc(C)[nH]n3c2=O)c(C)c1	10.3
CCc1ccc(NC(=O)C2CCN(C(=O)[C@@H]3Cc4ccccc4CN3)CC2)cc1	-59.5
Cc1ccc(S(=O)(=O)NCCNC(=O)c2ccc(C)nc2)cc1	-72
Cn1nc(C(=O)N2CCN(c3ccc(F)cc3)CC2)c2c1-c1ccccc1S(=O)(=O)C2	-54.3

SMILES	hERG current change (%, negative = inhibition) at 10uM [%]
C/C(CC(=O)N(C(C)C)C(C)C)=N\NC(=O)COc1ccc(Cl)cc1Cl	-22.6
Cc1ccc(CSCC(=O)NCCCN2CCOCC2)cc1	11.4
Cc1cc(Nc2ccc3c(c2)OCCO3)c2cc(Cl)ccc2n1.Cl	-52.6
CN1CCCC(OC(=O)c2cc(Cl)cc(Cl)c2)C1.Cl (centres unmarked)	-43.4
Cc1ccc(C(C(=O)NCc2ccc(F)cc2)N(C(=O)c2csnn2)C2CC2)cc1 (centres unmarked)	-19.3
Cc1ccc2c(c1)C1CN(C)CCC1N2C(=O)c1cccnc1Cl.Cl (centres unmarked)	1.59
COc1cccc(OC)c1C(=O)NC(=S)N1CCOCC1	17.2
O=C(c1ccc(Sc2ccc(F)cc2)c([N+](=O)[O-])c1)N1CCOCC1	-18.5
CC(C)(C)C(=O)COC(=O)c1cc(-c2ccncc2)nc2ccccc12	-8.43
CCOC(=O)N1CCC(NC(=O)c2cc3cc4cc(OC)ccc4nc3o2)CC1	-16.2
CCn1c(SCC(=O)Nc2ccccc2F)nnc1-c1cnccn1	-34.9
O=C(CSc1nc2c(c(=O)n1-c1ccc(Cl)cc1)SCC2)N1CCOCC1	-14.2
CN(CCOc1ccc(F)cc1)Cc1ccccc1.O=C(O)C(=O)O	-23.3
Cl.O=C(NCCCn1ccnc1)c1ccc(F)cc1	-2.81
Cc1cc(Cl)ccc1C(=O)C1CCCN(C(=O)c2ccc3ncccc3c2)C1 (centres unmarked)	-29.5
COc1ccc(CNc2cccc(C)n2)c(O)c1	-3.24
Cc1ccc(S(=O)(=O)N(CCC(=O)O)c2ccccc2)cc1	-10.5
COc1ccc(S(=O)(=O)N2CCOc3ccccc32)cc1	-1.55
COc1cccc(OC)c1C(=O)NC(=S)N1CCCCC1c1cccnc1 (centres unmarked)	-13
COc1ccc(CC(=O)Nc2cccc(-c3ccc4nnc(C)n4n3)c2)cc1OC	-0.118
O=C(COc1cccc(Cl)c1)NCc1ccccc1	18.9
CC(C)(C)OC(=O)N1CC(O)CC1C(=O)OCC(=O)c1ccc(-c2ccccc2)cc1 (centres unmarked)	32
Cc1ccc(OCC(O)CN2CCCC2)cc1 (centres unmarked)	11.5
